Test [1] is described as follows: qHTS assay to identify small molecule agonists of the vitamin D receptor (VDR) signaling pathway - cell viability counter screen (AID 743224). Also: series mostly up to about 63 µM; nearly all actives have a fitted effect of over 50% in size. The method in brief:
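Cytotoxicity counter screen: VDR-bla cells, 16 h compound exposure at 37C, 5% CO2; CellTiter-Glo luminescence, 30 min RT, same wells as bla read.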
(Quantitative high-throughput screening tests each substance at several concentrations.)

Test [2] can be described thus: qHTS assay to identify small molecule antagonists of the vitamin D receptor (VDR) signaling pathway - cell viability counter screen (AID 743225). Also: nearly all actives have a fitted effect of over 50% in size. The method in brief: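 In this counter screen, VDR-bla HEK 293T cells receive test compound plus 3 nM final calcitriol for 16 h at 37C. Room-temperature steps of 2 h with the beta-lactamase substrate, then 30 min with CellTiter-Glo, precede the luminescence read.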

Test [3] in a line: qHTS assay to identify small molecule agonists of the NFkB signaling pathway (AID 1159509; active = well fitted curve in the direction sought with a large enough effect in the signal ratio in the repeat runs, not every such curve was filed as active; the % refers to the signal ratio; also: series mostly up to about 61 µM). The method in brief:
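Agonist activity was read as beta-lactamase-driven FRET change (460 and 530 nm emission, 405 nm excitation) following 1.5 hr substrate loading at room temperature. Beforehand, ME-180 NFkB-bla reporter cells were treated with compounds for 5 hr at 37 C.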

The nature of test [4]: qHTS assay to identify small molecule agonists of the NFkB signaling pathway - cell viability counter screen (AID 1159515; calls by dose curve; also: series mostly up to about 61 µM; nearly all actives have a fitted effect of over 55% in size). The method in brief:
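ME-180 NFkB-bla cells, 2,000/well; overnight attach; compound 5 hr, 37 C/5% CO2; LiveBLAzer substrate 1.5 hr RT; then CellTiter-Glo in same wells, 30 min RT, luminescence read.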

The nature of test [5]: qHTS assay to identify small molecule agonists of the endoplasmic reticulum stress response signaling pathway (AID 1159516; active = well fitted activation curve with a large enough effect in the signal ratio in the repeat runs, not every such curve was filed as active; the % refers to the signal ratio). The method in brief:
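HeLa ESRE-bla reporter line; cpd 5 h, 37 C/5% CO2; LiveBLAzer B/G FRET substrate 2 h RT; ex 405, em 460/530 nm.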

Test [6] can be described thus: qHTS assay to identify small molecule agonists of the endoplasmic reticulum stress response signaling pathway - cell viability counter screen (AID 1159517; calls by dose curve;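 also: HeLa cells carrying an ER stress response element beta-lactamase reporter; series mostly up to about 61 µM; nearly all actives have a fitted effect of over 50% in size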). The method in brief:
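In parallel with the ESRE reporter read, cytotoxicity was scored by CellTiter-Glo luminescence (30 min, room temperature) on HeLa ESRE-bla cells dosed for 5 hr.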

Test [7] can be described thus: qHTS assay to identify small molecule antagonists of the retinoid-related orphan receptor gamma (ROR-gamma) signaling pathway - cell viability counter screen (AID 1159520). Also: nearly all actives have a fitted effect of over 50% in size. The method in brief:
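Tet-on ROR gamma CHO cells were given compounds for 2 hr, then doxycycline hyclate at 1 uM final, and incubated 16 hr at 37 C. Viability was measured as ATP content by CellTiter-Glo luminescence.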

Test [8] addresses Nuclear receptor ROR-gamma (Homo sapiens) (UniProt P51449). The experiment in a line: qHTS assay to identify small molecule antagonists of the retinoid-related orphan receptor gamma (ROR-gamma) signaling pathway (AID 1159521; also: nearly all actives have a fitted effect of over 50% in size; also: potency is read from the fitted curve at half-maximal effect). The method in brief: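 Screening format: cell-based luciferase reporter in CHO cells with doxycycline-inducible RORγ. Compound pre-exposure lasts 2 h, doxycycline is 1 uM final, induction runs 16 h at 37 C, and ONE-Glo luminescence is read.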

Test [9] is described as follows: qHTS assay to identify small molecule agonists of the AP-1 signaling pathway (AID 1159526; calls by dose curve).
Test [10] in a line: qHTS assay to identify small molecule agonists of the AP-1 signaling pathway - cell viability counter screen (AID 1159525; calls by dose curve; also: nearly all actives have a fitted effect of over 55% in size). The method in brief: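 Same-well cytotoxicity counter screen of the Tox21 10K library in ME-180 cells. The readout is ATP-dependent luminescence after 5 h compound treatment. Data are normalised to DMSO and tetra n-octyl ammonium bromide controls.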

Outcome and Potency data for 26 compounds are collected here from PubChem BioAssay (Tox21).

Results filed as inconclusive are left out. Where a structure was tested more than once in an assay, its records may differ in their call. Calls of active or inactive are those of the source. Unless noted, calls follow the shape of the dose curve; as a rule, active = well fitted curve in the direction sought with a large enough effect in the repeat runs; inconclusive = weak or mixed curves; inactive = no such curve, though single readings can be large; an effect the other way counts as inactive or inconclusive.

Take `O=NN1CCCC1`: the compound was called inactive in test [1], in [2], in test [3], in test [4], in [5] and in test [6]. For the same compound, the Potency entry in [7] and in [9] was “inactive” throughout. For the same compound, the Potency in test [8] was 10.1 µM (active) and inactive.
Consider `Nc1c(Cl)c(Cl)nc(C(=O)O)c1Cl`, for which the compound was called inactive in test [1], in [2], in test [3], in [4], in test [5] and in [6]. In addition, the Potency entry in test [7], in test [8], in test [10] and in [9] was “inactive” each time.
As to `C=C(C)CCl`, the call in test [1], in test [2], in test [3], in test [4], in test [5] and in test [6] was inactive. Also, the Potency result in [7], in test [8] and in [9] was “inactive” each time.
Regarding `ClCc1cccnc1`, the result in [1], in test [2], in test [3], in test [4], in test [5] and in test [6] was inactive. The Potency entry in test [7], in test [8], in test [10] and in test [9] was “inactive” in each case.
As to `CC(C)(C)C(O)(CCc1ccc(Cl)cc1)Cn1cncn1` (stereo not drawn), the result in test [1], in test [2], in [3], in [4], in test [5] and in [6] was inactive. The Potency result in test [7], in test [8], in test [10] and in test [9] was “inactive” throughout.
Take `CN(C)CCO`: the compound was called inactive in [1], in test [2], in test [3], in test [4], in test [5] and in test [6]. Further, the Potency entry in [7], in test [8], in test [10] and in test [9] was “inactive” in each case.
As to `CCOP(OCC)OCC`, the result in [1], in test [2], in test [3], in [4], in [5] and in test [6] was inactive. In addition, the Potency result in [7], in test [8], in test [10] and in test [9] was “inactive” in each case.
On to `COC(=O)NS(=O)(=O)c1ccc(N)cc1`, for which the compound was called inactive in test [1], in [2], in [3], in test [4], in [5] and in test [6]. For the same compound, the Potency result in [7], in [8] and in test [9] was “inactive” throughout.
Consider `c1ccc(OP(Oc2ccccc2)Oc2ccccc2)cc1`, for which the compound was classed as inactive in test [1], in test [2], in [3], in [4], in [5] and in test [6]. In addition, the Potency result in [7], in test [8] and in test [9] was “inactive” in each case.
For the compound `C=CC(N)=O`, the call in test [1], in [2], in test [3], in [4], in test [5] and in test [6] was inactive. The Potency result in test [7], in test [8], in [10] and in test [9] was “inactive” throughout.
Turning to `CC1C=[C-]C=C1.[C-]#[O+].[C-]#[O+].[C-]#[O+].[Mn]`, the outcome in test [1], in test [2], in test [3], in test [4], in test [5] and in [6] was inactive. Besides, the Potency entry in test [7], in [8] and in test [9] was “inactive” each time.
Regarding `C=CCO`, the result in [1], in [2], in test [3], in test [4], in test [5] and in test [6] was inactive. The Potency result in test [7], in [10] and in test [9] was “inactive” each time.
As for `Nc1ccc(Cc2ccc(N)cc2)cc1`, the call in [1], in [2], in test [3], in test [4], in test [5] and in [6] was inactive. The Potency entry in test [7] and in [9] was “inactive” throughout.
As for `Cc1ccc(N)cc1N`, the compound was classed as inactive in [1], in test [2], in test [3], in test [4], in test [5] and in test [6]. The Potency entry in test [7] and in test [9] was “inactive” in each case.
As for `CCOP(=S)(OCC)SCCSCC`, the compound was classed as inactive in test [1], in [2], in test [3], in [4], in test [5] and in [6]. In addition, the Potency entry in test [7] and in test [9] was “inactive” each time.
Regarding `CN(C)N=O`, the call in [1], in test [2], in [3], in test [4], in [5] and in [6] was inactive. Also, the Potency result in test [7] and in test [9] was “inactive” each time.
In the case of `CC(Br)C(=O)O` (stereo not drawn), the compound was classed as inactive in test [1], in test [2], in [3], in test [4], in test [5] and in [6]. For the same compound, the Potency entry in test [7], in test [10] and in test [9] was “inactive” each time.
Regarding `CN(N=O)c1ccccc1`, the result in [1], in test [2], in test [4], in test [5] and in test [6] was inactive. Moreover, the Potency entry in [7], in test [8], in test [10] and in test [9] was “inactive” in each case.
As to `Clc1ccccc1Cl`, the compound was called inactive in [1], in test [2], in test [3], in test [4], in test [5] and in [6]. The Potency result in [7] and in [9] was “inactive” each time.
Take `O=Cc1cccc(Oc2ccccc2)c1`: the result in test [1], in [2], in test [3], in test [4], in test [5] and in test [6] was inactive. For the same compound, the Potency result in test [7], in test [10] and in test [9] was “inactive” throughout.
Take `CN=C=S`: the compound was classed as inactive in test [1], in test [2], in [3], in test [4], in test [5] and in test [6]. The Potency entry in [7], in [10] and in [9] was “inactive” in each case.
As for `O=c1n(Cl)c(=O)n(Cl)c(=O)n1Cl`, the call in test [1], in [2], in test [3], in [4], in [5] and in test [6] was inactive. The Potency entry in [7], in [10] and in test [9] was “inactive” in each case.
As to `CC(=O)C=C(C)C`, the compound was classed as inactive in test [1], in [2], in [3], in test [4], in [5] and in [6]. The Potency entry in test [7], in test [10] and in [9] was “inactive” in each case.
As for `CCCCOC(=O)c1ccccc1C(=O)OCCCC`, the compound was called inactive in test [1], in test [2], in test [3], in [4], in [5] and in test [6]. In addition, the Potency result in [7] is “inactive”.
As to `CCN(CC)c1ccccc1`, the compound was called inactive in test [1], in [2], in test [3], in test [4], in [5] and in [6]. Also, the Potency result in test [7], in test [10] and in [9] was “inactive” in each case.
For `CCNc1nc(NC(C)(C)C)nc(SC)n1`, the compound was called inactive in test [1], in [2], in test [3], in [4], in test [5] and in test [6]. The Potency result in test [7], in test [10] and in test [9] was “inactive” throughout.
